Test results from the supplement of paper PMC10849652.
Targets with a hit are over-represented here; the source holds about 8,800 in all. About 0.5% of all pairs of compound and target were hits. A number with no mark means an inactive call.

Experiments:
Assay in all cases: log2 fold change, soluble protein after heating vs DMSO (PISA); higher = thermal stabilisation; K562 lysate, 10 uM; active = over 0.2 and 3.5 SD of the protein, either way, in both replicates (recomputed)
erlotinib = compound: C#Cc1cccc(Nc2ncnc3cc(OCCOC)c(OCCOC)cc23)c1 [erlotinib]
How it was run: (§1)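 To prepare the extract, K562 pellets were dounce-homogenised in PBS pH 7.4 with 1 mM MgCl2, giving crude material at 1 mg/mL protein. This was treated with 10 μM compound for 30 min, then heated in aliquots for 3 min over 48°C-58°C before pooling and addition of NP-40 to 0.5% at 4°C. Centrifugation at 21,000xg for 90 min left soluble protein in the supernatant, which TMTpro 16plex LC-MS/MS quantified with equalised channel sums. Results are log-two fold changes in thermal stability compared with solvent controls, from duplicates.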

[1] = compound: C/C(=N\NC(=O)C1=CC(=CC=C1)S(=O)(=O)N2CCOCC2)/C3=C(C=CC(=C3)Cl)O
How it was run: as §1

[2] = compound: C1=CC(=CC=C1C2=NC3=C(N2)C=C(C=C3)C(=O)N)OC4=CC=C(C=C4)Cl
How it was run: as §1

[3] = compound: C1=CC2=C(C=CC(=C2)/C=C\3/C(=O)NC(=NCC4=CC=CS4)S3)N=C1
How it was run: as §1

[4] = compound: C1=CC2=NC=CN=C2C=C1/C=C/3\C(=O)NC(=O)S3
How it was run: as §1

[5] = compound: C1=CC=C(C=C1)C2=NC(=C(N2)C3=CC=NC=C3)C4=CC(=C(C=C4)Cl)O
How it was run: as §1

[6] = compound: C1=CC=C2C(=C1)C3=NNC4=CC=CC(=C43)C2=O
How it was run: as §1

[7] = compound: C1CCN(C1)C(=O)NC2=CC=CC(=C2)NC3=NC=C(C(=N3)NCCC4=CN=CN4)Br
How it was run: as §1

[8] = compound: C1CN(CCC1(CC2=CC=C(C=C2)Cl)N)C3=NC=NC4=C3C=CN4
How it was run: as §1

IRAK-1-4 Inhibitor I = compound: C1COCCN1CCN2C3=CC=CC=C3N=C2NC(=O)C4=CC(=CC=C4)[N+](=O)[O-] [IRAK-1-4 Inhibitor I]
How it was run: as §1

ibrutinib = compound: C=CC(=O)N1CCC[C@@H](n2nc(-c3ccc(Oc4ccccc4)cc3)c3c(N)ncnc32)C1 [ibrutinib]
How it was run: as §1

[9] = compound: CC(=O)c1cnc2ccc(-c3cc(Cl)c(O)c(Cl)c3)nc2c1N[C@H]1CC[C@H](CN(C)C)CC1
How it was run: as §1

ralimetinib = compound: CC(C)(C)Cn1c(N)nc2ccc(-c3[nH]c(C(C)(C)C)nc3-c3ccc(F)cc3)nc21 [ralimetinib]
How it was run: as §1

[10] = compound: CC(C)(O)CC(=O)NCCn1ccc2ncnc(Nc3ccc(Oc4cccc(C(F)(F)F)c4)c(Cl)c3)c21
How it was run: as §1

[11] = compound: CC(C)C1=C2N=C(C=C(N2N=C1)NCC3=CC=CC=C3)NCCCCCCN
How it was run: as §1

[12] = compound: CC1=C(C(CC(=O)N1)C2=CC=C(C=C2)C(F)(F)F)C(=O)NC3=C(C=C4C(=C3)C=NN4)F
How it was run: as §1

[13] = compound: CC1=C(C2=C(C=C1)C(=O)C3=CC=CC=C3N2CCCN)C
How it was run: as §1

[14] = compound: CC1=C(C=C(C=C1)NC(=O)C2=CC(=CC=C2)C(C)(C)C#N)NC3=CC4=C(C=C3)N=CN(C4=O)C
How it was run: as §1

[15] = compound: CC1=C(C=C(C=C1)NC(=O)C2=CC(=CC=C2)N(C)C)NC(=O)C3=CC=C(C=C3)O
How it was run: as §1

[16] = compound: CC1=CC=C(C=C1)SC2=C3C=C(SC3=CN=C2)C(=O)N
How it was run: as §1

Sequence of UniProt Q9H410 (Q9H410 whole entry, looked up): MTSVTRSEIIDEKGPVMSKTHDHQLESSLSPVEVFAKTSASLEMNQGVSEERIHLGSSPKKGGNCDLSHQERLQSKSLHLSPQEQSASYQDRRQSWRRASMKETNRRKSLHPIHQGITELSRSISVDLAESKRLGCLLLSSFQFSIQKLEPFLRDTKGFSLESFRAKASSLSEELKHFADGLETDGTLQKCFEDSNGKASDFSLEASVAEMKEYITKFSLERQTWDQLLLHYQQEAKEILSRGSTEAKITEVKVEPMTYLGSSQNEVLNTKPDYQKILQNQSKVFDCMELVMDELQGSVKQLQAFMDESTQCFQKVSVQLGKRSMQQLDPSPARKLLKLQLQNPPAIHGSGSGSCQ
Sequence of UniProt Q14674 (Q14674 whole entry, looked up): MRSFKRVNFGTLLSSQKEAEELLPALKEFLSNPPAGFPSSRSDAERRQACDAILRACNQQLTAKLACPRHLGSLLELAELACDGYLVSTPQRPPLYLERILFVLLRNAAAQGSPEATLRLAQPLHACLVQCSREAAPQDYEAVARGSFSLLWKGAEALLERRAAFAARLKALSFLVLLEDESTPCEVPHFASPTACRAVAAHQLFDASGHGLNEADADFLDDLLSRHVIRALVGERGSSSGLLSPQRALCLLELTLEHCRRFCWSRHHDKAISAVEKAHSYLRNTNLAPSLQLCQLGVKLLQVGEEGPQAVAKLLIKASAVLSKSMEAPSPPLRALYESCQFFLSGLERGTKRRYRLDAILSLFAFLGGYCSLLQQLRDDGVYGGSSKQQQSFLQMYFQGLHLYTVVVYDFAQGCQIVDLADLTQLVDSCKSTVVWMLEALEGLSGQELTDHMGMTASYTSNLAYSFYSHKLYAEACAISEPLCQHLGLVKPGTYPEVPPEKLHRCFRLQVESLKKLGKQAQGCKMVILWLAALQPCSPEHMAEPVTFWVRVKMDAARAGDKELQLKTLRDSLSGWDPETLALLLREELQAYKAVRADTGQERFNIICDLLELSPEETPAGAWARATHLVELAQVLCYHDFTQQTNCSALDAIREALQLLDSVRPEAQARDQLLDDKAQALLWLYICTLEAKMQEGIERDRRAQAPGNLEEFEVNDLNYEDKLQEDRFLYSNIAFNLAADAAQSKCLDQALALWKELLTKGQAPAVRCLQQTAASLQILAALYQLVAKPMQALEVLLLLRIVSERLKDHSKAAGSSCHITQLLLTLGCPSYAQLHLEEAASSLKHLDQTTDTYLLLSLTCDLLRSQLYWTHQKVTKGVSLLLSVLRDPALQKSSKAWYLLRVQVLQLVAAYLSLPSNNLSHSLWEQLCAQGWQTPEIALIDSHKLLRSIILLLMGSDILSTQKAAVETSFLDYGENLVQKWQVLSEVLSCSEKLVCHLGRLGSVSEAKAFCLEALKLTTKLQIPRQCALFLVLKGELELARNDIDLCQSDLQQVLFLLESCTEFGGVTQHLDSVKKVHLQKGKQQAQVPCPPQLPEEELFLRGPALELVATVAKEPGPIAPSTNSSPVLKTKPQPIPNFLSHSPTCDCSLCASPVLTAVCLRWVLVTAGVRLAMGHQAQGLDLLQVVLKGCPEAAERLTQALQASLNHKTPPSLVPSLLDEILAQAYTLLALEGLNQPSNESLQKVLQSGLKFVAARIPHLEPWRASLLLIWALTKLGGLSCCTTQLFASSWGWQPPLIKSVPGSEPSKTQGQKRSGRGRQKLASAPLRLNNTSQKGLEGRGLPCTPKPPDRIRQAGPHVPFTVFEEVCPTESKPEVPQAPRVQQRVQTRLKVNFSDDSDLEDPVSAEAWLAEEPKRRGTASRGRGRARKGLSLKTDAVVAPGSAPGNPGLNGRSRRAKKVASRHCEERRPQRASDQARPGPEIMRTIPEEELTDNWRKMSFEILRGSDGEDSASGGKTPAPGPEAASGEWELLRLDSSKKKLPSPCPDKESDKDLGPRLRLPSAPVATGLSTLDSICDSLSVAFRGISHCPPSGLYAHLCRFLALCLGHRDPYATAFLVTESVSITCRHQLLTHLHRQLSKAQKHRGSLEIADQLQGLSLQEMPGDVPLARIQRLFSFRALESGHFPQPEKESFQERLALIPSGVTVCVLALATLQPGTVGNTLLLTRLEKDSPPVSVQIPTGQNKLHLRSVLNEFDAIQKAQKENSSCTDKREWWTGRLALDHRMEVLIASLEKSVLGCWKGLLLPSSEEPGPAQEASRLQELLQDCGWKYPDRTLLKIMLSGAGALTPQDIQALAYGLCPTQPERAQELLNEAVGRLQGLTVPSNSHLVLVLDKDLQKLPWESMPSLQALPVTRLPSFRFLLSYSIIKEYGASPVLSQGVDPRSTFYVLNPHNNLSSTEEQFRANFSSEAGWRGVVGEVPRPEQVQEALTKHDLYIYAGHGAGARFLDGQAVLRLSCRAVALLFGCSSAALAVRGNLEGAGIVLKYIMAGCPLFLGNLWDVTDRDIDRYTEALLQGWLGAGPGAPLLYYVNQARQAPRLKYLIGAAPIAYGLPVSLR
Sequence of UniProt Q8NEZ5 (Q8NEZ5 whole entry, looked up): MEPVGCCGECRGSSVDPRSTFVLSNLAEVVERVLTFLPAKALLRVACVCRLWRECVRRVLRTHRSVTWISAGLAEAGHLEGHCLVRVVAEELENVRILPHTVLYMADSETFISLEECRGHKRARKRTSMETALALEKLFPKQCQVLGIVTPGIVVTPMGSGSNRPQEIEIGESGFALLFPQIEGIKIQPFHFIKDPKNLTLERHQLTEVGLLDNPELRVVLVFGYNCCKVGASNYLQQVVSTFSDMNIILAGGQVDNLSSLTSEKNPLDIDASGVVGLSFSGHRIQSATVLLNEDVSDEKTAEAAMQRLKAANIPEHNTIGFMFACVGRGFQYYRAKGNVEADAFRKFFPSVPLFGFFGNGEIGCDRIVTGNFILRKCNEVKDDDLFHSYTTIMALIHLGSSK
Sequence of UniProt Q13409 (Q13409 whole entry, looked up): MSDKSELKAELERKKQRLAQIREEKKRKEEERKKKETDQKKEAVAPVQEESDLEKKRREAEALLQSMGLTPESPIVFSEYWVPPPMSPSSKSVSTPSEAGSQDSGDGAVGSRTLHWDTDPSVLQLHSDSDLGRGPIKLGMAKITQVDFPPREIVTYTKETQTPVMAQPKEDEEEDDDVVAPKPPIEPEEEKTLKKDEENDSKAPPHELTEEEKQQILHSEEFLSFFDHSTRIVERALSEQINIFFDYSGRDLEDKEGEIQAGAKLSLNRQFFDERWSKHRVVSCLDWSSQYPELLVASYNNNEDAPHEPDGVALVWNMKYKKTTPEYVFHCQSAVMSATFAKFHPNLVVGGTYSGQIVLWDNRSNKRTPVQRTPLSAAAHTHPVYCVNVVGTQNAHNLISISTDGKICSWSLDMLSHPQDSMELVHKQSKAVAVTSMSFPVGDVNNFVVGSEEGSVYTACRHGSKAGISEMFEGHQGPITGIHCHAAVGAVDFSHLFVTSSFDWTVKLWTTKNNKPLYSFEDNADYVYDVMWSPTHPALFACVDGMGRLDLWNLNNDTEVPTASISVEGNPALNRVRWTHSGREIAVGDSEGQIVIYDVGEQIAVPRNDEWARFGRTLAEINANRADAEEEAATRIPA
Sequence of UniProt Q9BQI3 (Q9BQI3 whole entry, looked up): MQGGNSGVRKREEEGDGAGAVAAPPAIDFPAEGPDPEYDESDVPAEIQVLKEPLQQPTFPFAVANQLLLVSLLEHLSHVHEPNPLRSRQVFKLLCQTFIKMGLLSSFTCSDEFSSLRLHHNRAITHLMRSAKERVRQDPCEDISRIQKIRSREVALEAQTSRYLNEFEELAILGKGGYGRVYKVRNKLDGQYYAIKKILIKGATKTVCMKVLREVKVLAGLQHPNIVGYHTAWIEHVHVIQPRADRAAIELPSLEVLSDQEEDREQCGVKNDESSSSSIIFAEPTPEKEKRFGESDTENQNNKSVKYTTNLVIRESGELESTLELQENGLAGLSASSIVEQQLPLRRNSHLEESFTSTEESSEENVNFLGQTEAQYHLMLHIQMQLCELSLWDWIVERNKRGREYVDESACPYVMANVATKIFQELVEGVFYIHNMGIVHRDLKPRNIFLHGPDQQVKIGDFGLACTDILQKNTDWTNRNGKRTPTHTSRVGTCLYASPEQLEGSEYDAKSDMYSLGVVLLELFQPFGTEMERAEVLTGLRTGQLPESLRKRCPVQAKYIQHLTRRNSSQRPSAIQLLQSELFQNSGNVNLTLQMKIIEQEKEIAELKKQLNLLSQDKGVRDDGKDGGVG
Sequence of UniProt Q8TAG9 (Q8TAG9 whole entry, looked up): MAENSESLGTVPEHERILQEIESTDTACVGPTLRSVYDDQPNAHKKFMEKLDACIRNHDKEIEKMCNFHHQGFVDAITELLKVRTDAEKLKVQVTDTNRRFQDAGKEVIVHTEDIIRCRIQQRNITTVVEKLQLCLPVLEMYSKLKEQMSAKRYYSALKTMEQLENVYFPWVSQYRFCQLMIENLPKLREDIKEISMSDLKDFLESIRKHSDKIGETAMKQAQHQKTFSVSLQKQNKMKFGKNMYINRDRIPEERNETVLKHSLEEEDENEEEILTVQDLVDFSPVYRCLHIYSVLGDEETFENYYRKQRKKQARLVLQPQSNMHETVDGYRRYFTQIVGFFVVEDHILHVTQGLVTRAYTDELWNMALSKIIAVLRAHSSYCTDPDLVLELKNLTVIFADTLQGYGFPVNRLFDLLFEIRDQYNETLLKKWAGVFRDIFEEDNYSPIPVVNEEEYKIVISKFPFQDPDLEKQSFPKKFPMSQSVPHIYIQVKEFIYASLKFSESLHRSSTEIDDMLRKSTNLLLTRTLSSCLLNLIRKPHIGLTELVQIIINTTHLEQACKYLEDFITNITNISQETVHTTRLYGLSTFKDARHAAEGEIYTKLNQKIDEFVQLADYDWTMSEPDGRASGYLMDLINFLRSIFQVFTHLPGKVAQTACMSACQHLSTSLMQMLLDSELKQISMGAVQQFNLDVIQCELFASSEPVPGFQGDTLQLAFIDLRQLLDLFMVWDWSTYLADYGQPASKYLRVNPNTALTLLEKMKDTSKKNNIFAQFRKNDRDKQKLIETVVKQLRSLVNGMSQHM

| Target | log2 fold change (erlotinib) | log2 fold change [1] | log2 fold change [2] | log2 fold change [3] | log2 fold change [4] | log2 fold change [5] | log2 fold change [6] | log2 fold change [7] | log2 fold change [8] | log2 fold change (IRAK-1-4 Inhibitor I) | log2 fold change (ibrutinib) | log2 fold change [9] | log2 fold change (ralimetinib) | log2 fold change [10] | log2 fold change [11] | log2 fold change [12] | log2 fold change [13] | log2 fold change [14] | log2 fold change [15] | log2 fold change [16] |
| --- | --- | --- | --- | --- | --- | --- | --- | --- | --- | --- | --- | --- | --- | --- | --- | --- | --- | --- | --- | --- |
| FNTB (UniProt P49356) | -0.03 | -0.038 | 0.011 | 0.013 | -0.034 | -0.005 | -0.02 | 0.028 | -0.022 | -0.006 | -0.018 | 0.005 | 0.03 | -0.013 | -0.022 | -0.036 | -0.026 | -0.011 | 0.038 | -0.013 |
| ESYT2 (UniProt H7BXI1) | -0.056 | 0.037 | -0.017 | 0.042 | -0.025 | -0.022 | -0.076 | -0.005 | -0.008 | 0.019 | 0.035 | -0.022 | 0.003 | -0.039 | -0.04 | 0.046 | 0.05 | 0.015 | -0.025 | -0.044 |
| DSN1 (UniProt Q9H410) | -0.021 | 0.03 | 0.037 | 0.014 | 0.01 | -0.025 | 0.032 | -0.034 | -0.024 | 0.002 | -0.004 | -0.023 | 0.011 | 0.001 | -0.015 | 0.024 | -0.018 | 0.017 | 0.025 | -0.011 |
| EMC7 (UniProt Q9NPA0) | 0.023 | -0.011 | -0.009 | -0.02 | -0.044 | -0.011 | -0.052 | -0.002 | 0.011 | 0.02 | -0.033 | -0.001 | 0.008 | -0.003 | 0.013 | -0.012 | 0.024 | 0.015 | -0.006 | -0.032 |
| FBXO22 (UniProt Q8NEZ5) | 0.042 | -0.022 | 0.048 | 0.016 | 0.02 | -0.002 | -0.01 | 0.029 | 0.049 | 0.007 | -0.03 | 0.017 | 0.003 | -0.06 | -0.078 | -0.026 | -0.006 | 0.016 | 0 | -0.014 |
| FIG4 (UniProt Q92562) | 0.032 | -0.032 | -0.029 | 0 | 0.007 | 0.064 | 0.02 | 0.061 | -0.053 | 0.003 | 0.14 | -0.07 | -0.01 | -0.115 | -0.012 | -0.248 | 0.029 | -0.093 | -0.085 | 0.012 |
| FXR1 (UniProt P51114) | 0.041 | 0.012 | -0.039 | -0.011 | -0.024 | 0.002 | -0.082 | -0.015 | -0.008 | -0.057 | 0.023 | -0.011 | -0.017 | 0.032 | 0.002 | 0.014 | -0.006 | -0.01 | 0.02 | 0.016 |
| EXOC6 (UniProt Q8TAG9) | 0 | -0.045 | -0.062 | -0.058 | -0.044 | 0.005 | -0.043 | 0.018 | 0.008 | 0.013 | 0 | 0.072 | 0.034 | -0.018 | -0.049 | 0.048 | 0.049 | -0.022 | 0.042 | 0.01 |
| EIF2AK1 (UniProt Q9BQI3) | -0.016 | 0.087 | 0.017 | -0.02 | 0.029 | -0.027 | -0.016 | -0.02 | -0.006 | -0.01 | 0.007 | -0.151 | 0.028 | 0.034 | -0.017 | -0.001 | -0.007 | 0.044 | 0.018 | -0.072 |
| DYNC1I2 isoform 5 (UniProt Q13409) | -0.005 | 0.001 | -0.001 | 0.009 | 0 | 0.009 | 0.019 | -0.007 | 0.016 | 0.018 | 0.022 | -0.021 | 0 | -0.014 | 0.004 | 0.012 | -0.007 | -0.012 | 0.008 | -0.003 |
| EPRS (UniProt P07814) | 0.028 | 0.032 | -0.007 | 0.01 | 0.014 | 0.017 | -0.026 | 0 | -0.004 | -0.006 | -0.018 | 0.002 | 0.01 | 0.026 | 0.02 | -0.014 | 0.02 | -0.004 | 0.046 | 0.019 |
| ESPL1 (UniProt Q14674) | 0.147 | 0.019 | 0.074 | -0.086 | 0.009 | -0.011 | 0.054 | -0.025 | 0.006 | -0.028 | -0.076 | -0.335 | 0.002 | 0.01 | 0.04 | -0.005 | -0.036 | -0.04 | 0.076 | -0.371 (active) |
| GBF1 (UniProt Q92538) | 0.044 | 0.043 | -0.036 | -0.009 | 0.002 | -0.008 | -0.012 | -0.007 | 0.023 | 0.058 | 0.007 | -0.001 | 0.051 | -0.03 | -0.011 | -0.003 | -0.011 | -0.015 | 0.017 | 0.012 |
| FREM2 (UniProt Q5SZK8) | 0.015 | -0.095 | -0.109 | -0.065 | 0.047 | 0.008 | -0.051 | -0.02 | -0.021 | 0.009 | -0.062 | 0.024 | -0.014 | -0.042 | -0.024 | -0.06 | -0.01 | 0.079 | 0.035 | -0.073 |
| FAM114A2 (UniProt Q9NRY5) | -0.039 | -0.068 | 0.141 | -0.028 | -0.1 | -0.052 | 0.02 | -0.045 | -0.104 | -0.002 | -0.016 | -0.061 | -0.036 | -0.11 | 0.057 | 0.171 | 0.06 | -0.069 | 0.005 | 0.012 |
| FOXJ3 (UniProt Q9UPW0) | 0.018 | 0.085 | -0.015 | -0.001 | 0.014 | 0.032 | -0.01 | -0.035 | -0.013 | -0.025 | -0.003 | 0.002 | -0.021 | -0.08 | 0.047 | -0.026 | -0.022 | 0.071 | 0.025 | 0.006 |
